Test results as given in PubChem BioAssay AID1159580 (chemical genetic matrix, 2015).
“And” between values parts separate entries of the source, which are not always exact repeats. Equal values may be shown once. The whole screen tested about 5,500 compounds, of which about 2,000 (36%) were called active. About 18% were inconclusive and are not listed. Rule as the data show it: active = normalized growth mostly below about 0.91 (no sharp cut-off); inconclusive = no clear call, values can overlap the other calls; inactive = mostly above about 0.92. This is one part of the list.

Assay: chemical genetic growth profiling, strain panel (AID 1159580);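 also: tested at 20 µM; growth read once vehicle control cultures reached saturation at 30 °C; 1 = growth at the plate median or of vehicle wells; lower values mean less growth of the strain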
Details: S. cerevisiae deletion strains, growth OD

Measured: normalized growth

COc1cc(-c2coc3cc(O[C@@H]4O[C@H](CO)[C@@H](O)[C@H](O)[C@H]4O)c(OC)c(O)c3c2=O)cc(O)c1OC
inactive: locus YAL021C, strain ccr4, hits give low values 1.01 | locus YAL026C, strain drs2, hits give low values 1.01 | locus YAL030W, strain snc1, hits give low values 0.988 | locus YBL061C, strain skt5, hits give low values 0.997 | locus YBR009C, strain hhf1, hits give low values 0.986 | locus YBR021W, strain FUR4, hits give low values 1.02 | locus YBR023C, strain chs3, hits give low values 0.989 | locus YBR171W, strain sec66, hits give low values 0.99 | locus YBR229C, strain ROT2, hits give low values 0.994 | locus YBR231C, strain swc5, hits give low values 0.983 | locus YBR279W, strain paf1, hits give low values 1 | locus YCL011C, strain gbp2, hits give low values 0.999 | locus YCL016C, strain dcc1, hits give low values 0.996 | locus YCL029C, strain bik1, hits give low values 1.01 | locus YCL061C, strain MRC1, hits give low values 0.994 | locus YCL069W, strain vba3, hits give low values 1.01 | locus YCR088W, strain abp1, hits give low values 0.997 | locus YDL005C, strain med2, hits give low values 0.98 | locus YDL035C, strain GPR1, hits give low values 1.04 | locus YDL040C, strain nat1, hits give low values 0.994 | locus YDL074C, strain BRE1, hits give low values 1.08 | locus YDL101C, strain DUN1, hits give low values 0.987 | locus YDL185W, strain tfp1, hits give low values 0.997 | locus YDL192W, strain arf1, hits give low values 1.02 | locus YDR001C, strain nth1, hits give low values 1.01 | locus YDR069C, strain doa4, hits give low values 0.986 | locus YDR101C, strain arx1, hits give low values 1.03 | locus YDR137W, strain rgp1, hits give low values 1.02 | locus YDR150W, strain NUM1, hits give low values 1.02 | locus YDR159W, strain sac3, hits give low values 0.973 | locus YDR162C, strain NBP2, hits give low values 1.03 | locus YDR195W, strain ref2 0.939 | locus YDR297W, strain sur2, hits give low values 1.01 | locus YDR318W, strain mcm21, hits give low values 1.02 | locus YDR334W, strain swr1, hits give low values 0.997 | locus YDR335W, strain msn5, hits give low values 1 | locus YDR388W, hits give low values 1 | locus YDR392W, strain spt3, hits give low values 0.874 | locus YDR502C, strain sam2, hits give low values 1 | locus YEL003W, strain gim4, hits give low values 0.982 | locus YEL037C, strain rad23, hits give low values 1.01 | locus YEL061C, strain CIN8 (second series), hits give low values 1 | locus YEL061C, strain CIN8, hits give low values 1 | locus YER015W, strain faa2, hits give low values 1 | locus YER016W, strain bim1, hits give low values 0.996 | locus YER110C, hits give low values 0.996 | locus YER111C, strain swi4, hits give low values 1 | locus YER155C, strain BEM2 (second series), hits give low values 0.928 | locus YER155C, strain BEM2, hits give low values 0.991 | locus YER167W, strain BCK2, hits give low values 0.993 | locus YFR010W, strain ubp6, hits give low values 0.999 | locus YGL078C, strain dbp3, hits give low values 0.988 | locus YGL086W, strain mad1, hits give low values 1 | locus YGL167C, strain pmr1, hits give low values 0.996 | locus YGL173C, strain kem1, hits give low values 1 | locus YGL227W, strain vid30, hits give low values 0.995 | locus YGL240W, strain doc1, hits give low values 0.961 | locus YGL248W, strain PDE1, hits give low values 0.982 | locus YGL253W, strain hxk2, hits give low values 1.02 | locus YGR135W, strain pre9, hits give low values 0.97 | locus YGR252W, strain gcn5, hits give low values 0.997 | locus YHR013C, strain ard1, hits give low values 0.979 | locus YHR027C, strain rpn1, hits give low values 0.995 | locus YHR030C, strain SLT2, hits give low values 1.01 | locus YHR079C, strain IRE1 (second series), hits give low values 1 | locus YHR079C, strain IRE1, hits give low values 1.01 | locus YHR094C, strain hxt1, hits give low values 0.993 | locus YHR129C, strain ARP1, hits give low values 0.999 | locus YHR142W, strain chs7, hits give low values 1.02 | locus YHR200W, strain rpn10, hits give low values 1 | locus YIL066C, strain RNR3, hits give low values 1 | locus YIL073C, strain SPO22, hits give low values 1.05 | locus YIL125W, strain kgd1, hits give low values 0.997 | locus YIR030C, strain dcg1, hits give low values 0.994 | locus YJL092W, strain hpr5, hits give low values 1 | locus YJL095W, strain BCK1 (second series), hits give low values 1 | locus YJL095W, strain BCK1, hits give low values 1.02 and 1.01 | locus YJL115W, strain asf1, hits give low values 0.993 | locus YJL129C, strain trk1, hits give low values 1 | locus YJL134W, strain LCB3, hits give low values 0.992 | locus YJL154C, strain vps35, hits give low values 0.997 | locus YJL164C, strain tpk1, hits give low values 1 | locus YJL166W, strain qcr8, hits give low values 0.991 | locus YJL168C, strain set2, hits give low values 0.995 | locus YJL187C, strain SWE1 (second series), hits give low values 0.991 | locus YJR043C, strain POL32, hits give low values 1.05
